Results from PubChem BioAssay (NCATS).
Results filed as inconclusive are left out. Activity calls are given as the source filed them. Unless noted, the call rests on the fitted dose curve; in most records, active means well fitted curve in the direction sought with a large enough effect; inconclusive means small, poorly fitted or top-dose-only effect, or another doubt; inactive means no such curve, though single readings can be large; an effect the other way counts as inactive or inconclusive.

Tests used:
[1] = AP1 Signaling Pathway (AID 357; active means well fitted curve in either direction with a large enough effect, not every such curve was filed as active;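 further: ME-180 reporter cells stimulated with EGF at its EC50 level; on the % scale 0 is the no-effect control and ±100 the full control effect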); details: ME-180 AP-1-bla reporter, EGF-induced, beta-lactamase ratio, 5 h; at 7.69 µM (top of the series) unless noted
Outline: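 AP-1-bla ME-180 cells, Opti-MEM + 0.5% dialyzed FBS, plated overnight 37 °C. Cpd titration + EC50 EGF, 5 h 37 °C. CCF4 2.5 h RT; ex 405, em 460/530 ratio → %activity, AC50.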

[2] = molecular target: Cytochrome P450 1A2 (Homo sapiens) (UniProt P05177); assay: p450-cyp1a2 (AID 410; calls by dose curve;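 further: -100% = full effect of reference inhibitor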)
Outline: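 Human CYP1A2 (20nM) demethylated Luciferin-ME at its Km (100uM) in 100mM KPO4. After 10 min compound preincubation, NADPH regeneration ran the reaction 60 min at room temperature. Luciferin was read by luminescence, normalized to 57 uM furafylline.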

[3] = NFAT Signaling Pathway (AID 444; active means well fitted curve in either direction with a large enough effect, not every such curve was filed as active;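 further: carbachol stimulus at about its EC50 of 1 µM final; on the % scale 0 is the no-effect control and ±100 the full control effect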); details: Jurkat NFAT-bla M1, carbachol, beta-lactamase ratio, 5 h; at 7.69 µM (top of the series) unless noted
Outline: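 Jurkat cells carrying an NFAT-driven β-lactamase reporter and co-transfected muscarinic M1 receptor were treated with compound plus carbachol (1 uM final, an EC50 level) for 5 h at 37 °C. CCF4 loading followed for 1 h at RT; 460/530 nm ratio gave %activity.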

[4] = Stat Signaling Pathway (AID 446; active means well fitted curve in either direction with a large enough effect, not every such curve was filed as active;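 further: ME-180 cervical cancer cells given 40 pM IL-6 alongside compound; SIE-controlled beta-lactamase reporter measured as 460/530 nm FRET emission ratio; on the % scale 0 is the no-effect control and ±100 the full control effect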); details: ME-180 (cervical carcinoma) SIE beta-lactamase reporter, IL-6 stimulated, 5 h; at 7.69 µM (top of the series) unless noted
Outline: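 IL-6/STAT signaling read in ME-180 cells via an SIE beta-lactamase reporter. Stimulus was 40 pM IL-6 (its AC50) for 5 hrs, so both activation and inhibition register.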

[5] = molecular target: Glucocorticoid receptor (Homo sapiens) (UniProt P04150); assay: GR-EFC Redistribution (AID 451; calls by dose curve; further: potency means the concentration at half of the fitted maximal effect); details: CHO-K1 GR-EFC translocation, beta-gal luminescence, 2 h
Outline: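 CHO-K1 cells stably expressing nuclear-localized β-gal enzyme acceptor and GR fused C-terminally to the enzyme donor fragment; ligand-driven nuclear translocation restores β-gal by complementation. Compounds titrated up to 46 uM final, 2 h at 37 °C; luminescence read.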

[6] = molecular target: Mitogen-activated protein kinase 10 (Mus musculus) (UniProt Q61831); assay: JNK3 AlphaScreen Assay (AID 530; active means well fitted curve in either direction with a large enough effect, not every such curve was filed as active;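 further: kinase came from lysate of stimulated human HepG2 cells; signal reports phosphorylation of biotinylated GST-cJun 1-79 at Ser73 with 10 µM ATP; on the % scale 0 is the no-effect control and ±100 the full control effect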)
Outline: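 JNK3 came from HepG2 lysates pre-activated with IL-1beta and TNF-alpha and phosphorylated biotinylated GST-cJun (1-79) at 10 uM ATP, pH 7.6, room temperature. Compounds were titrated. AlphaScreen signal used anti-phospho-cJun (Ser73) antibody.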

[7] = molecular target: 3',5'-cyclic-AMP phosphodiesterase 4B (Homo sapiens) (UniProt Q07343); assay: qHTS Assay for Inhibitors of PDE-IV (AID 607; active means well fitted activation curve with a large enough effect in the main read-out, with a control signal flat, not every such curve was filed as active; further: % of control where 0% means no effect)
Outline: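 Live HEK293 cells with a modified cyclic nucleotide-gated (CNG) channel report intracellular cAMP via membrane-potential dye fluorescence (ex 535/em 590 nm). Endogenous PDE-IV was targeted. Compounds were tested at up to 22.9 uM final; RO 20-1724 100 uM served as control.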

[8] = molecular target: ATP-dependent 6-phosphofructokinase (Trypanosoma brucei brucei) (UniProt O15648); assay: qHTS Assay to Find Inhibitors of T. brucei phosphofructokinase: hit validation (AID 492961)
Outline: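 Reaction: 0.1 M triethanolamine pH 8.0, 5 mM MgCl2, F6P 0.5 mM, ATP 0.1 mM, PFK 1.25 nM, 45 min RT. Read-out: ADP-Glo luminescence. Analysis: concentration-response fits, classed by r2 and efficacy.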

[9] = molecular target: Ubiquitin carboxyl-terminal hydrolase 1 (Homo sapiens) (UniProt O94782); assay: Inhibitors of USP1/UAF1: Pilot qHTS (AID 504865);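 further: rhodamine fluorescence freed from ubiquitin-rhodamine substrate followed over time; top concentration of the series differs between compounds; on the % scale 0 is the no-effect control and ±100 the full control effect; nearly all actives have a fitted effect of over 35% in size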
Outline: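 1nM USP1/UAF1 + cpd, 15 min RT; start w/ Ub-Rho 150nM final; kinetic FL 480/540 nm, 6 reads q60 s. Buffer 50mM HEPES pH 7.8, 0.5mM EDTA, 1mM TCEP, 0.01% Tween-20, 0.1 mg/ml BSA.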

[10] = molecular target: Luciferin 4-monooxygenase (Photinus pyralis) (UniProt P08659); assay: Biochemical firefly luciferase enzyme assay for NPC (AID 624030);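 further: purified P. pyralis luciferase at 10 nM with luciferin and ATP substrate; 0% = DMSO and -100% = full luciferase inhibition by PTC124 control; nearly all actives have a fitted effect of over 70% in size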
Outline: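 Counter-screen for direct inhibition of the luciferase enzyme by approved-drug library compounds, run at 10 nM enzyme in 50 mM Tris acetate (final). Luminescence was read within 5 min of enzyme-buffer addition and normalized to PTC124 versus DMSO (0%).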

[11] = S16 Schwann cell PMP22 intronic element firefly luciferase assay (AID 624032);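 further: plate controls were DMSO for no effect and PTC124 positive control mean for full effect; nearly all actives have a fitted effect of over 30% in size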
Outline: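 Rat S16 Schwann cells stably carrying a PMP22 intronic element-driven Fluc reporter were seeded overnight, then exposed to compounds for 24 h at 37 °C. Luminescence was normalized to PTC124 (positive control) and DMSO (0% activity).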

[12] = S16 Schwann cell PMP22 intronic element beta-lactamase assay (AID 624044; calls by dose curve;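 further: 0% = DMSO and -100% = potassium clavulanate positive control; nearly all actives have a fitted effect of over 15% in size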)
Outline: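 Rat S16 Schwann cells with beta-Lac driven by a PMP22 intronic element, compound-treated 24 h at 37 °C. LiveBLAzer FRET B/G read: 460 nm normalized to potassium clavulanate vs DMSO; 535 nm FRET as viability; concentration-effect curves classified.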

[13] = qHTS profiling for inhibitors of Plasmodium falciparum proliferation (AID 504749);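 further: 0% = DMSO vehicle and full inhibition = artemisinin control; nearly all actives have a fitted effect of over 60% in size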; details: P. falciparum in erythrocytes, SYBR Green DNA, 72 h, at 12.8 µM (top of the series)
Outline: (§1)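 P. falciparum-infected erythrocytes (0.3% parasitemia, 2.5% hematocrit final) were exposed to compounds for 72 h at 37 C in 5% CO2, then lysed with SYBR Green buffer overnight at room temperature; parasite DNA fluorescence was normalized to artemisinin and DMSO controls.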

3D7 = assay: as above; details: P. falciparum in erythrocytes, SYBR Green DNA, 72 h; series mostly up to 28.7 µM
Outline: as §1

7G8 = assay: as above; details: P. falciparum in erythrocytes, SYBR Green DNA, 72 h; series mostly up to 28.7 µM
Outline: as §1

AA1029 = assay: as above; details: P. falciparum in erythrocytes, SYBR Green DNA, 72 h; series mostly up to 28.7 µM
Outline: as §1

AS120 = assay: as above; details: P. falciparum in erythrocytes, SYBR Green DNA, 72 h; series mostly up to 28.7 µM
Outline: as §1

ATS189 = assay: as above; details: P. falciparum in erythrocytes, SYBR Green DNA, 72 h; series mostly up to 28.7 µM
Outline: as §1

ATS95 = assay: as above; details: P. falciparum in erythrocytes, SYBR Green DNA, 72 h; series mostly up to 28.7 µM
Outline: as §1

C2A = assay: as above; details: P. falciparum in erythrocytes, SYBR Green DNA, 72 h; series mostly up to 28.7 µM
Outline: as §1

CP185 = assay: as above; details: P. falciparum in erythrocytes, SYBR Green DNA, 72 h; series mostly up to 28.7 µM
Outline: as §1

CP191 = assay: as above; details: P. falciparum in erythrocytes, SYBR Green DNA, 72 h; series mostly up to 28.7 µM
Outline: as §1

CP192 = assay: as above; details: P. falciparum in erythrocytes, SYBR Green DNA, 72 h; series mostly up to 28.7 µM
Outline: as §1

CP194 = assay: as above; details: P. falciparum in erythrocytes, SYBR Green DNA, 72 h; series mostly up to 28.7 µM
Outline: as §1

CP201 = assay: as above; details: P. falciparum in erythrocytes, SYBR Green DNA, 72 h; series mostly up to 28.7 µM
Outline: as §1

CP203 = assay: as above; details: P. falciparum in erythrocytes, SYBR Green DNA, 72 h; series mostly up to 28.7 µM
Outline: as §1

CP211 = assay: as above; details: P. falciparum in erythrocytes, SYBR Green DNA, 72 h; series mostly up to 28.7 µM
Outline: as §1

CP217 = assay: as above; details: P. falciparum in erythrocytes, SYBR Green DNA, 72 h; series mostly up to 28.7 µM
Outline: as §1

CP237 = assay: as above; details: P. falciparum in erythrocytes, SYBR Green DNA, 72 h; series mostly up to 28.7 µM
Outline: as §1

CP238 = assay: as above; details: P. falciparum in erythrocytes, SYBR Green DNA, 72 h; series mostly up to 28.7 µM
Outline: as §1

CP247 = assay: as above; details: P. falciparum in erythrocytes, SYBR Green DNA, 72 h; series mostly up to 28.7 µM
Outline: as §1

CP250 = assay: as above; details: P. falciparum in erythrocytes, SYBR Green DNA, 72 h; series mostly up to 28.7 µM
Outline: as §1

CP252 = assay: as above; details: P. falciparum in erythrocytes, SYBR Green DNA, 72 h; series mostly up to 28.7 µM
Outline: as §1

CP256 = assay: as above; details: P. falciparum in erythrocytes, SYBR Green DNA, 72 h; series mostly up to 28.7 µM
Outline: as §1

Sequence of Ubiquitin carboxyl-terminal hydrolase 1 (Homo sapiens) (O94782 whole entry, looked up): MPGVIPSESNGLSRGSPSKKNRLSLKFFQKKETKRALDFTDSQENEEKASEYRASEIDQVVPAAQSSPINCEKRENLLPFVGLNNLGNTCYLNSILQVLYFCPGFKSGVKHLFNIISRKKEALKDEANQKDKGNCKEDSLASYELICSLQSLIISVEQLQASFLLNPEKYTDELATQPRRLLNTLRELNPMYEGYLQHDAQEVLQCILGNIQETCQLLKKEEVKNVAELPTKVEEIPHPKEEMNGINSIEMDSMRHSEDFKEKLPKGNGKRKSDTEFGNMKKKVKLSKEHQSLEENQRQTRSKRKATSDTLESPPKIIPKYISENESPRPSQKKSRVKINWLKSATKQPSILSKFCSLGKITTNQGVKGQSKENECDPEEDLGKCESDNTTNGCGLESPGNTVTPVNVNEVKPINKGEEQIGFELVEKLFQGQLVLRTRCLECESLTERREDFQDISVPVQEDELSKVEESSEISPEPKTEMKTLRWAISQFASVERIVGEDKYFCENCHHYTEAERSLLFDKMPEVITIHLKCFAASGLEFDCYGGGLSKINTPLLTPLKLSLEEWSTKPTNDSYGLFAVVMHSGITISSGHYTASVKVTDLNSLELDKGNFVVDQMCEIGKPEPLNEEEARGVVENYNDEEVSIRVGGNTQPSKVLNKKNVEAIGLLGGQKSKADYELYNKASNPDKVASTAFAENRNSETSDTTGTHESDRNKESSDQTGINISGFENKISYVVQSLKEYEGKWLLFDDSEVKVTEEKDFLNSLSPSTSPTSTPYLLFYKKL
Sequence of Luciferin 4-monooxygenase (Photinus pyralis) (P08659 whole entry, looked up): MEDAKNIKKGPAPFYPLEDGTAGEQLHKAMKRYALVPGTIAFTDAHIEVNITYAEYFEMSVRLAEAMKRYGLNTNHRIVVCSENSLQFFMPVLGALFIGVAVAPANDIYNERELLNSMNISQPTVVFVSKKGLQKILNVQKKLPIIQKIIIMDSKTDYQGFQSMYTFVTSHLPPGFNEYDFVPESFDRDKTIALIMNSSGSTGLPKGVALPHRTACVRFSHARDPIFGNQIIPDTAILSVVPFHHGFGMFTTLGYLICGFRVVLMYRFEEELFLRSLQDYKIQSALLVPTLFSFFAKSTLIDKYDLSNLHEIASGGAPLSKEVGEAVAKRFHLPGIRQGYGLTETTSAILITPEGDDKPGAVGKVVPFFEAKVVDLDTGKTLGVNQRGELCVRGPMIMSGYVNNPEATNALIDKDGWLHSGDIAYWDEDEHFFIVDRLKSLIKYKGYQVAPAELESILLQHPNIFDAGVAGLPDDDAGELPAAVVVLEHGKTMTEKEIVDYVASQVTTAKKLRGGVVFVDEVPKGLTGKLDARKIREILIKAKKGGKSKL
Sequence of Glucocorticoid receptor (Homo sapiens) (P04150 whole entry, looked up, the tested form may be a part): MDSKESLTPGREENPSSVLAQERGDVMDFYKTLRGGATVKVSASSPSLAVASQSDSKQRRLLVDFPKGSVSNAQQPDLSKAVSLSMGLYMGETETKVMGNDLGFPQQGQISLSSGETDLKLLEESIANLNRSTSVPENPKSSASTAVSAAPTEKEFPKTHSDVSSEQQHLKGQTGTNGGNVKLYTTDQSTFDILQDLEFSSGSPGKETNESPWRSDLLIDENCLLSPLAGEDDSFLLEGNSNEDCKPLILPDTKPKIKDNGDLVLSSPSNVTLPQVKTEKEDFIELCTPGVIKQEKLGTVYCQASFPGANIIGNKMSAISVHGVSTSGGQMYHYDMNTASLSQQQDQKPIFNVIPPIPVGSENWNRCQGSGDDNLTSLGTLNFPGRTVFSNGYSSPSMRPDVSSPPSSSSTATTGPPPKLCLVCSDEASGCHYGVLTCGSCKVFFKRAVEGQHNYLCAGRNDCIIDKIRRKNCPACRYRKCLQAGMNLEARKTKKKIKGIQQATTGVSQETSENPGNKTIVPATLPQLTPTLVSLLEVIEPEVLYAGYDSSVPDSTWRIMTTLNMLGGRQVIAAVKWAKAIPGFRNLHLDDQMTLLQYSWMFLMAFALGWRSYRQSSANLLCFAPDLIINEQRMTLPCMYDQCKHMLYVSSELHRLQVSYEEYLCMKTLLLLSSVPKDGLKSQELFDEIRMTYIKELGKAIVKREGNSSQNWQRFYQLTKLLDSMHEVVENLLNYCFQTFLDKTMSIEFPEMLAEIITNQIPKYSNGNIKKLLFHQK
Sequence of Cytochrome P450 1A2 (Homo sapiens) (P05177 whole entry, looked up): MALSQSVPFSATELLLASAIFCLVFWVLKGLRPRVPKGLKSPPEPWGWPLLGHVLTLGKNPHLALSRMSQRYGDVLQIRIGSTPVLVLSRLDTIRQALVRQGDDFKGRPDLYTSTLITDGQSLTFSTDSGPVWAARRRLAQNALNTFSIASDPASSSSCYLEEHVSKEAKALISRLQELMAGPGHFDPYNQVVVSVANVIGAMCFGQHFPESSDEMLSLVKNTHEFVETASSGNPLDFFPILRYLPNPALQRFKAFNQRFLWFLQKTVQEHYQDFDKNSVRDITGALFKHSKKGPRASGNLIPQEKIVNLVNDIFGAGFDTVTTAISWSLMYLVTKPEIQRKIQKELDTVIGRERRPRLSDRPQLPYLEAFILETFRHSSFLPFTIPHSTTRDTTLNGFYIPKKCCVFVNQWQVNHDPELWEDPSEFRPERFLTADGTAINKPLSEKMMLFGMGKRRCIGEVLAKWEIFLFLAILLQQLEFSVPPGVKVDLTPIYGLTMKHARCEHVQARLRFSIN
Sequence of ATP-dependent 6-phosphofructokinase (Trypanosoma brucei brucei) (O15648 whole entry, looked up): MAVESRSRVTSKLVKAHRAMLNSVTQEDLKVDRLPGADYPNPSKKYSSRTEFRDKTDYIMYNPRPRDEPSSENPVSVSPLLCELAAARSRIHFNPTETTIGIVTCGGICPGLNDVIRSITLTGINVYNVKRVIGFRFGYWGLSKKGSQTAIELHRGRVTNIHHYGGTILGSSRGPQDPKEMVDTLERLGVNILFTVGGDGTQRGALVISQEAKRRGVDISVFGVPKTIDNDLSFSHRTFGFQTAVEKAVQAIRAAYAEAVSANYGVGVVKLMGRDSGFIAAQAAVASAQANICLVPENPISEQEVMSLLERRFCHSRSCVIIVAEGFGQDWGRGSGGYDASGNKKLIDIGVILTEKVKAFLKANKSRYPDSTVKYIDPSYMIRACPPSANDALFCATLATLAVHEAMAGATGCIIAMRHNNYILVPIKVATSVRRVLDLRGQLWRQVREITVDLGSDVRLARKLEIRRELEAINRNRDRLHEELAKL
Sequence of 3',5'-cyclic-AMP phosphodiesterase 4B (Homo sapiens) (Q07343 whole entry, looked up): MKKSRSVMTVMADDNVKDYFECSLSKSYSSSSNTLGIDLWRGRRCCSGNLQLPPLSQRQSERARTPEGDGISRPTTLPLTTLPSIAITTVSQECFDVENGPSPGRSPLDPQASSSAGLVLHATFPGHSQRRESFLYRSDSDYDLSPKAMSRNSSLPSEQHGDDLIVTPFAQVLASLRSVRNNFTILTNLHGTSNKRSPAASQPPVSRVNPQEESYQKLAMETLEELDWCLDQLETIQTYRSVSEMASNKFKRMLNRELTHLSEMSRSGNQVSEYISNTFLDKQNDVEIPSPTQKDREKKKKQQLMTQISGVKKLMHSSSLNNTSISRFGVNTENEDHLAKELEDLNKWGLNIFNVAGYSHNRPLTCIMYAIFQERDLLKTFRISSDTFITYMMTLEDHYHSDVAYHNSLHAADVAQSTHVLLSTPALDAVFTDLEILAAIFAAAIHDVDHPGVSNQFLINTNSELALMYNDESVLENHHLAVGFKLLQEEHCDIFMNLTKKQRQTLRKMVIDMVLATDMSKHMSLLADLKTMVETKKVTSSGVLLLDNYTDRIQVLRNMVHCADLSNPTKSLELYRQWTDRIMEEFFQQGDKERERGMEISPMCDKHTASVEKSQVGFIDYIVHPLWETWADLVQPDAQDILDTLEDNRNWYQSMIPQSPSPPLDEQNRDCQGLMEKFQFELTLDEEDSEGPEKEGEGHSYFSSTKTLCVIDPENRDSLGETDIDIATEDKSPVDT

COc1cc2nc(N(C)CCCNC(=O)[C@@H]3CCCO3)nc(N)c2cc1OC
inactive: activity change, negative = inhibition [1] 7.7% [at 17.2 µM] | Potency [2] | activity change, negative = inhibition [3] -29.6% [at 17.2 µM] | activity, negative = inhibition [4] 2.71% [at 17.2 µM] | Potency [5] > 20.6 µM | Potency [6] | Potency [7] | outcome [8] | Potency [9] | outcome [10] | Potency [11] | outcome [12] | activity, negative = inhibition ([13]; parasite line A) 3.61% | activity, negative = inhibition ([13]; parasite line B) 7.55% | Potency (3D7) | Potency (7G8) | Potency (AA1029) | Potency (AS120) | Potency (ATS189) | Potency (ATS95) | Potency (C2A) | Potency (CP185) | Potency (CP191) | Potency (CP192) | Potency (CP194) | Potency (CP201) | Potency (CP203) | Potency (CP211) | Potency (CP217) | Potency (CP237) | Potency (CP238) | Potency (CP247) | Potency (CP250) | Potency (CP252) | Potency (CP256)
